Hits are enriched below; roughly 6.6% of the tested compounds scored in any of these assays.
Gli-Sufu block: blocks Gli-Sufu signaling in a luciferase reporter; AID 588413; inhibition, % at 5 µM; 340,000 compounds, 0.74% hits; Sufu-KO-LIGHT fibroblasts, Gli luciferase reporter luminescence;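 active = inhibition above about 55%, limit read from the data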
CSC inhib: blocks cancer stem cells. inhibition, % at 7.5 µM. 300,000 compounds, 1.1% hits. cancer stem cell-like cells viability, luminescence; in the data active = inhibition above about 75%; tested in HMLE shEcad cells
MPTP block: inhibitors of mitochondrial permeability transition pore | inhibition, % at 10 µM | 360,000 compounds, 1.4% hits | isolated mouse mitochondria, Ca2+ swelling absorbance, 30 min | AID 602449;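 active = inhibition of 50% or more, scaled per plate between neutral and stimulator controls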
Beta apoptosis: beta cell apoptosis inhibition; INS-1E cytokine-induced death, ATP luminescence, 48 h; percent of positive-control rescue, neutral wells zero; protection from apoptosis, % (test concentration not listed); AID 435005; 300,000 compounds, 0.8% hits;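 active = Every replicate reaches about 75%, or at least half do and their mean reaches it too, limit read from the data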;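 note: higher means more ATP so stronger rescue from cytokine killing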
Mdm2-MdmX inh: disrupts the human Mdm2-MdmX interaction | SaOS-2 split-luciferase Mdm2/MdmX complementation, luminescence | O15151+Q00987 | AID 485346 | 330,000 compounds, 3% hits | inhibition, % at 8 µM;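 active = inhibition of at least 50% at 8 µM in the primary screen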
Target sequence (O15151 whole entry, looked up): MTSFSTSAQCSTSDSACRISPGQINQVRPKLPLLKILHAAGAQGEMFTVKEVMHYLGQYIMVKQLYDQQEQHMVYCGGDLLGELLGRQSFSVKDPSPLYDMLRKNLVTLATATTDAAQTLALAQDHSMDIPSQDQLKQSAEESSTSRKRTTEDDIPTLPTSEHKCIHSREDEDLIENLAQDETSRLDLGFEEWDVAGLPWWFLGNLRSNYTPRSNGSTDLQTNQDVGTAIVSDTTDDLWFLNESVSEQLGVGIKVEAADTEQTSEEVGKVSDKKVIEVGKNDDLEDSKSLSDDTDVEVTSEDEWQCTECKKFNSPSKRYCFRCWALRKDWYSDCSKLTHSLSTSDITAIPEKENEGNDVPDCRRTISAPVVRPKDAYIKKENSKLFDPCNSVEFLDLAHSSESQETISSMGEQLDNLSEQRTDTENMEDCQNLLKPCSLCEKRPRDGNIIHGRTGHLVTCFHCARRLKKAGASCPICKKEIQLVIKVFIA
Target sequence (Q00987 whole entry, looked up): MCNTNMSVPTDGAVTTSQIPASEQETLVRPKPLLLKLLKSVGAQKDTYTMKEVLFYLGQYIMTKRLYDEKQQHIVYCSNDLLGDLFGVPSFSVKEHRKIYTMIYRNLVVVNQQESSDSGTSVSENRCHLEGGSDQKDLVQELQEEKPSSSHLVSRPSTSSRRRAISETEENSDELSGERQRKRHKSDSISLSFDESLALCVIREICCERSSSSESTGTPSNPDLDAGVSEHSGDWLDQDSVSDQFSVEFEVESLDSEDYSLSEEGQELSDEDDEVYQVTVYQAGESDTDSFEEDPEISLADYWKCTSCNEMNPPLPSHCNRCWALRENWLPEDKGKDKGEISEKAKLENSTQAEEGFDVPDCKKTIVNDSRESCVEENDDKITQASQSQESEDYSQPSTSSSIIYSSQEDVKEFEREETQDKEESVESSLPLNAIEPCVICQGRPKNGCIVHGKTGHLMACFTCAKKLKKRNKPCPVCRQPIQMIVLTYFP
GRIN3A LBD mod: NR3A (human) ligand-binding domain modulation; NR3A LBD differential scanning fluorimetry, Tm shift; 0% = protein alone, 100% = glycine-bound protein; Tm shift relative to glycine control, % at 25 µM; 340,000 compounds, 2.5% hits; AID 1259313;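 active = melting temperature shift of at least 10% of the positive control shift, at one fixed dose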
Mdm2-MdmX conf: human Mdm2/MdmX binding inhibition, confirmed. shares compounds with Mdm2-MdmX inh. luminescent assay. inhibition, % at 8 µM. 10,000 compounds, 55% hits; in the data active = inhibition above about 40%
Full FLuc ctr: inhibits full-length luciferase, flagging false Mdm2/MdmX hits | inhibition, % at 8 µM | shares compounds with Mdm2-MdmX inh | SaOS-2 full-length luciferase counterscreen, luminescence | AID 504607 | 6,200 compounds, 77% hits;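 active = mean inhibition at 8 µM reaching about 37%, which flags the compound as non-specific, limit read from the data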;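 note: p53-null SaOS-2 cells with luciferase driven by a doxycycline-inducible promoter; compound on cells about two nights before reading with doxycycline added after day one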
Each line names hits and unclear results; the compound was inactive in the other large screens (follow-up assays come after a bar, where shown).

COc1cc(C(=O)Nc2ccccc2N2CCOCC2)ccc1OCC(=O)N1CCOCC1	none
O=C(NCc1ccccc1)C1=C[C@@H](c2csc3ccccc23)C[C@@H](OCCCCO)O1	Beta apoptosis 116, Mdm2-MdmX inh 74 (no result: MPTP block) | Mdm2-MdmX conf 75 | Full FLuc ctr 39
N/C(=N\OC(=O)c1ccc2c(c1)OCO2)c1ccc(Cl)cc1	Mdm2-MdmX inh 82 | Mdm2-MdmX conf inactive
O=C(/C=C\Nc1ccc2c(c1)OCO2)c1ccccn1	Mdm2-MdmX inh 72, GRIN3A LBD mod 35 | Mdm2-MdmX conf 65 | Full FLuc ctr 39
CC(=O)NC(=S)Nc1ccc(NC(=S)NC(=O)/C=C/c2ccco2)cc1	Mdm2-MdmX inh 73 | Mdm2-MdmX conf 65 | Full FLuc ctr inactive
Cc1ccc(/C=N/NC(=O)Cn2nc(C)c([N+](=O)[O-])c2C)o1	none
Fc1ccc(Nc2nc(-c3cccnc3)cs2)cc1	none
CCOc1ccc(NC(=O)CN(C)C(=O)c2cc(S(=O)(=O)N3CCCCC3)ccc2C)cc1OCC	none
N#CCSc1nc2ccccc2c2nc3ccccc3n12	CSC inhib 85, Beta apoptosis 103, Mdm2-MdmX inh 87 | Mdm2-MdmX conf 63 | Full FLuc ctr 87
Cc1ccccc1NC(=S)N/N=C1\CC(C)(C)Oc2ccc(O)cc21	Mdm2-MdmX inh 51 | Mdm2-MdmX conf inactive
O=C(Nc1cccc(C(F)(F)F)c1)c1ccc2sc([C@@H]3O[C@H](CO)[C@H](O)[C@H](O)[C@H]3O)nc2c1	none (no result: Gli-Sufu block, CSC inhib, Beta apoptosis, Mdm2-MdmX inh, GRIN3A LBD mod)
NS(=O)(=O)c1ccc(NC(=O)c2cccc(N3C(=O)c4ccccc4C3=O)c2)cc1	none (no result: CSC inhib)
O=C(/C=C/c1ccco1)NC(=S)Nc1ccc(O)c(-c2nc3ccccc3s2)c1	Mdm2-MdmX inh 77 (no result: CSC inhib) | Mdm2-MdmX conf inactive | Full FLuc ctr 72
CNCC[C@@H](Oc1ccc(C(F)(F)F)cc1)c1ccccc1	Mdm2-MdmX inh 50 (no result: MPTP block) | Mdm2-MdmX conf inactive
O=C(c1cc(C2CCCCN2S(=O)(=O)Cc2ccccc2)on1)N1CCOCC1 (stereo not given)	none (no result: Gli-Sufu block, CSC inhib, Beta apoptosis, Mdm2-MdmX inh, GRIN3A LBD mod)
CC(NS(=O)(=O)c1ccc2c(c1)oc(=O)n2C)c1ccccc1 (stereo not given)	none
COc1cc2c3nnc(-c4ccccc4)c-3cn(Cc3ccccc3F)c2cc1OC	Mdm2-MdmX inh 84.1 (no result: MPTP block) | Mdm2-MdmX conf 53.0 | Full FLuc ctr 39.5
CC1CCN(S(=O)(=O)c2ccc(NC(=O)c3ccco3)cc2)CC1	none (no result: CSC inhib)
CC(C)CC(=O)c1c(O)c(C=O)c(O)c2c1O[C@@]1(C)[C@@H](C2)C[C@H]2C[C@@H]1C2(C)C	CSC inhib 107, Mdm2-MdmX inh 59 | Mdm2-MdmX conf inactive
CCc1ccc(S(=O)(=O)/N=C2\C=C(Nc3ccc(O)cc3)C(=O)c3ccccc32)cc1	Gli-Sufu block 88.5, Beta apoptosis 115.4, Mdm2-MdmX inh 100.3 (no result: CSC inhib) | Mdm2-MdmX conf 96.6 | Full FLuc ctr inactive
Oc1c(C(c2ccccn2)N2CCCCC2)cc(Cl)c2cccnc12 (stereo not given)	Mdm2-MdmX inh 65 | Mdm2-MdmX conf 46 | Full FLuc ctr 43
CC(C)N1C(=O)C(=O)N(CC(=O)N2c3ccccc3CC2C)C1=O (stereo not given)	none (no result: Gli-Sufu block, CSC inhib, Beta apoptosis, Mdm2-MdmX inh, GRIN3A LBD mod)
CCN(CC)CCNC(=O)c1ccc2c(c1NCCO)C(=O)c1ccccc1C2=O	Beta apoptosis 116, Mdm2-MdmX inh 91 | Mdm2-MdmX conf 84 | Full FLuc ctr inactive
Cc1ccc(S(=O)(=O)N2C[C@]3(O)C[C@@H]4C(=O)N(c5ccccc5)C(=O)[C@@H]4C[C@]3(OC(=O)NC3CCCC3)C2)cc1	none (no result: Gli-Sufu block, CSC inhib, Beta apoptosis, Mdm2-MdmX inh, GRIN3A LBD mod)
c1cc2[nH]snc2c2nc(C3CC3)nc12	Mdm2-MdmX inh 72 | Mdm2-MdmX conf 73 | Full FLuc ctr inactive
NC(=O)C1CCCN1Cc1ccc2c(c1)OCO2 (stereo not given)	none (no result: CSC inhib, Beta apoptosis, Mdm2-MdmX inh)
CN1CCN(c2cc(N3CCN(C(=O)c4ccco4)CC3)c3c4c(onc24)-c2ccccc2C3=O)CC1	Mdm2-MdmX inh 100 | Mdm2-MdmX conf 74 | Full FLuc ctr inactive
Cn1c(=O)cc(OCCCC(=O)NCc2ccc(F)cc2Cl)c2ccccc21	Mdm2-MdmX inh 57 | Mdm2-MdmX conf inactive
COCCN(C(=O)COC(=O)CCC1CCCC1)c1c(N)n(Cc2ccccc2)c(=O)[nH]c1=O	none
CCOC(=O)Cn1nnnc1CN(Cc1cccs1)Cc1cc2cc(C)ccc2[nH]c1=O	none (no result: CSC inhib)
CN(C)S(=O)(=O)N1CCN(CC(O)COc2ccc(-c3ccccc3)cc2)CC1 (stereo not given)	none
COc1cccc(CNC(=O)C2=Cc3cccc(OC)c3OC2)c1	none
CCOc1ccc(C2Nc3ccc4ccccc4c3-c3c2c(=O)oc2ccccc32)cc1 (stereo not given)	Mdm2-MdmX inh 68, GRIN3A LBD mod 14 | Mdm2-MdmX conf inactive
Cc1noc(C)c1CSCC(=O)Nc1ccccc1N1CCCCC1	none (no result: Gli-Sufu block, Beta apoptosis, GRIN3A LBD mod)
O=C(NC(=S)NCc1ccc(Cl)cc1Cl)c1ccco1	none (no result: CSC inhib, Beta apoptosis)
O=C(Nc1nccs1)C1CCN(S(=O)(=O)c2c(Cl)cccc2Cl)CC1	none
COc1ccc(C2=NO[C@@H]3[C@@H]4C[C@@H]([C@H]5C(=O)N(C)C(=O)[C@@H]45)[C@H]23)cc1	none
Cc1cc(C)cc(N(CCC(=O)Nc2nnc(C3CC3)s2)S(=O)(=O)c2ccc(Cl)cc2)c1	Mdm2-MdmX inh 51 | Mdm2-MdmX conf 60 | Full FLuc ctr 76
COc1cc(N=c2c([N+](=O)[O-])nn(-c3ccc4c(c3)OCCO4)n2O)cc(OC)c1	Mdm2-MdmX inh 59 | Mdm2-MdmX conf inactive
Cc1cc(C)n2nc(N)c(N=Nc3ccc4c(c3)OCO4)c2n1	Mdm2-MdmX inh 57 | Mdm2-MdmX conf inactive
COc1ccc(Cl)cc1NC(=O)CN(C)CC(=O)N1CC(=O)Nc2ccccc21	none (no result: CSC inhib)
CCc1ccc(S(=O)(=O)/N=C2\C=CC(=O)c3ccccc32)cc1	none (no result: Gli-Sufu block, MPTP block, GRIN3A LBD mod)
O=C(Cn1cnc2sc(-c3ccccc3)cc2c1=O)NCc1ccccc1	Mdm2-MdmX inh 77 (no result: CSC inhib, Beta apoptosis) | Mdm2-MdmX conf 56 | Full FLuc ctr 56
OCCC1CN(Cc2ccc(F)cc2Cl)CCN1CCc1ccccc1 (stereo not given)	none
O=C(COC(=O)c1cccc(S(=O)(=O)N2CCOCC2)c1)NC1CCCCC1	none (no result: Gli-Sufu block, CSC inhib, Beta apoptosis, Mdm2-MdmX inh, GRIN3A LBD mod)
COc1cccc(-c2nc(N3CC(C)CC(C)C3)c3ccccc3n2)c1O (stereo not given)	Mdm2-MdmX inh 60.8 (no result: CSC inhib, Beta apoptosis) | Mdm2-MdmX conf inactive
CCOC(=O)c1ccc(-c2c(-c3ccccc3OC)sc3cc4c(cc23)OCO4)cc1F	none
CSCCC(c1nc2ccccc2[nH]1)n1c(-c2cc(C(F)(F)F)cc(C(F)(F)F)c2)nc2ccccc21 (stereo not given)	none (no result: Gli-Sufu block, CSC inhib, Beta apoptosis, Mdm2-MdmX inh, GRIN3A LBD mod)
COc1cc(/C=N/NC(=S)NC2CC3C=CC2C3)cc(OC)c1OC (stereo not given)	none

From PubChem BioAssay
